40 compounds from PubChem BioAssay (Tox21) can be followed below.

SMILES strings stand for the structures. Inconclusive results are not listed. The source made the active and inactive calls. The call rests on the fitted dose curve.

Chain of Peroxisome proliferator-activated receptor delta (Homo sapiens) (Q03181 whole entry, looked up): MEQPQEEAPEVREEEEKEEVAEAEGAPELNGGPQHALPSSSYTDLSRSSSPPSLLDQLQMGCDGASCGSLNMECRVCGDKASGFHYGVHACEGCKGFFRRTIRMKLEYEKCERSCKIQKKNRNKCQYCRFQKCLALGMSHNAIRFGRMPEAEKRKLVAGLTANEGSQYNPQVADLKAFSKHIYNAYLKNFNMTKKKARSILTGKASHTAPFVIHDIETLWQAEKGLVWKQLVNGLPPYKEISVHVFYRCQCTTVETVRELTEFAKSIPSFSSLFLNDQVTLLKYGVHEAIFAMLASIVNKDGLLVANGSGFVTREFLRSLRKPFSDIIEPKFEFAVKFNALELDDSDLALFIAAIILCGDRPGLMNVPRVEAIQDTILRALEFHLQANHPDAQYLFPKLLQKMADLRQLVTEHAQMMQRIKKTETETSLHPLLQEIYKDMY

The assay deals with Peroxisome proliferator-activated receptor delta (Homo sapiens) (UniProt Q03181). In words: qHTS assay to identify small molecule agonists of the peroxisome proliferator-activated receptor delta (PPARd) signaling pathway (AID 743212). The following applies: HEK293H PPARd-UAS-bla, beta-lactamase FRET ratio, 17 h; series mostly up to 62.6 µM. From the text:
U.S. Tox21 Program National Center for Advancing Translational Sciences [NCATS] NIH Chemical Genomics Center [NCGC] U.S. Environmental Protection Agency [EPA] National Institutes of Environmental Health Sciences [NIEHS] National Toxicology Program [NTP] U.S. Food and Drug Administration [FDA] Tox21 Assay Overview: The peroxisome proliferator-activated receptors (PPARs) are lipid-activated transcription factors of the nuclear receptor superfamily with three distinct subtypes namely PPAR alpha, PPAR delta (PPARd) and PPAR gamma. All these subtypes heterodimerizes with Retinoid X receptor (RXR) and have different physiological functions. […] To identify the compounds that activate PPAR-delta signaling, GeneBLAzer PPAR delta UAS-bla HEK293H cell line (Invitrogen, Carlsbad, CA, USA) containing a beta-lactamase reporter gene under the control of an Upstream Activator Sequence (UAS) was used to screen the Tox21 compound library.
Tox21 Assay Protocol Summary: PPARd-bla cells were dispensed at 3000 cells/6uL/well in 1536-well black wall/clear bottom plates using a Multidrop Combi (Thermo Fisher Scientific, Waltham, MA) dispenser. After the assay plates were incubated at 37 C and 5% CO2 for 5 h, 23 nL of compounds dissolved in DMSO, positive controls or DMSO only was transferred to the assay plate by a Pintool station (Kalypsys, San Diego, CA). The assay plates were incubated at 37C for 17 h. After 1 uL of LiveBLAzerTM B/G FRET substrate was added using a Bioraptr Flying Reagent Dispenser (FRD) workstation (Beckman Coulter, Indianapolis, IN, USA), the plates were incubated at room temperature for 2 h, and fluorescence intensity was measured by an Envision plate reader (PerkinElmer, Shelton, CT).
(qHTS replaces the single test concentration by a dilution series.)
As to `O=C(O)CCCC(=O)O`, the outcome was inactive.
In the case of `C=CCCCCCCCCCC`, the outcome was inactive.
With `CCC/C=C/C=O` the entry was “inactive”; with `C1CN(SSN2CCOCC2)CCO1`, “inactive”; with `c1ccc2c(c1)[nH]c1ccccc12`, “inactive”.
The entry for `C[C@]12CC[C@@H]3c4ccc(O)cc4CC[C@H]3[C@@H]1CC[C@@H]2O` is “inactive”; for `O=C(O)COCCN1CCN(C(c2ccccc2)c2ccc(Cl)cc2)CC1` (stereo not given) it is “inactive”.
As to `COc1ccc(C(=O)c2ccccc2O)c(O)c1`, the outcome was inactive.
As for `FC(F)(F)C(Cl)Br` (stereo not given), the result was inactive.
Turning to `CCOC(=O)C(C)Oc1ccc(Oc2cnc3cc(Cl)ccc3n2)cc1` (stereo not given), the outcome was inactive.
With `Cc1ccc2c(c1)C(=O)OC2=O` the entry was “inactive”; with `Cc1ccc([N+](=O)[O-])c(C)c1`, “inactive”.
For the compound `CC(=O)Oc1c(C)c(C)c2c(c1C)CC[C@@](C)(CCC[C@H](C)CCC[C@H](C)CCCC(C)C)O2`, the result was inactive.
The entry for `CCCN1C=CN(C)C1` is “inactive”.
With `CC(C)(C)c1cccc(C(C)(C)C)c1O` the entry was “inactive”.
In the case of `C=C[C@H]1CN2CC[C@H]1C[C@@H]2[C@@H](O)c1ccnc2ccc(OC)cc12`, the result was inactive.
With `OCCNCCO`, the result was inactive.
Consider `Cc1ccc(C)c(O)c1`, for which the result was inactive.
Regarding `C=CCOC(=O)C(=C)C`, the result was inactive.
`Nc1cc(Cl)c(N)c(Cl)c1`: the result was inactive.
The entry for `Cc1ccc(S(=O)(=O)O)cc1C` is “inactive”; for `CC(=O)OC(C)C` it is “inactive”.
The entry for `c1ccc2cc3ccccc3cc2c1` is “inactive”; for `Nc1cc([N+](=O)[O-])ccc1C(=O)O` it is “inactive”.
The entry for `C=CN1CCCC1=O` is “inactive”; for `ClC/C=C/CCl` it is “inactive”.
For the compound `Cc1ccc(/C(=C\CN2CCCC2)c2ccccn2)cc1`, the outcome was inactive.
For `C=C[Si](OCCOC)(OCCOC)OCCOC`, the outcome was inactive.
The entry for `c1ccc2c(c1)ccc1cc3c(ccc4ccccc43)cc12` is “inactive”.
Regarding `O=C1CCc2ccccc2O1`, the result was inactive.
The entry for `CCO[Si](CCCNC(N)=O)(OCC)OCC` is “inactive”; for `O=[Se](O)O` it is “inactive”.
The entry for `CC1(C)OC(=O)NC1=O` is “inactive”.
The entry for `Nc1ccc2c(O)cc(S(=O)(=O)O)cc2c1` is “inactive”; for `COCCOCCOCCO` it is “inactive”.
On to `Brc1nc2ccccc2s1`, for which the result was inactive.
With `COC(=O)C(C)Oc1ccc(Oc2ncc(C(F)(F)F)cc2Cl)cc1` (stereo not given) the entry was “inactive”; with `CCCCCCCCCCC(CO)CCCCCCCC` (stereo not given), “inactive”; with `CCCCCCC(C)O` (stereo not given), “inactive”.
With `C=C[C@@]1(C)CC(=O)[C@]2(O)[C@@]3(C)[C@@H](O)CCC(C)(C)[C@@H]3[C@H](O)[C@H](OC(C)=O)[C@@]2(C)O1` the entry was “inactive”.
